The sample as a whole holds a higher share of hits than the screen did.
KDM4E inh: qHTS Assay for Inhibitors of Human Jumonji Domain Containing 2E (JMJD2E) | Lysine-specific demethylase 4E (Homo sapiens), B2RXH2 | JMJD2E catalytic domain, FDH-coupled NADH fluorescence (FDH is formaldehyde dehydrogenase) | Potency, µM (series often up to 57.1 µM), without a hit: top-dose activity change, negative = inhibition, hits mostly inhibitors | hit rate 1.6% among 230,000 | AID 2147, 2009; active = well fitted inhibition curve with a large enough effect, not every such curve was filed as active; inconclusive = small, poorly fitted or top-dose-only effect, or another doubt; inactive = no such curve, though single readings can be large or run the other way;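 also: 0% = wells with enzyme and -100% = buffer wells without enzyme; nearly all actives have a fitted effect of over 50% in size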
Target sequence (B2RXH2 1-337 limits assumed): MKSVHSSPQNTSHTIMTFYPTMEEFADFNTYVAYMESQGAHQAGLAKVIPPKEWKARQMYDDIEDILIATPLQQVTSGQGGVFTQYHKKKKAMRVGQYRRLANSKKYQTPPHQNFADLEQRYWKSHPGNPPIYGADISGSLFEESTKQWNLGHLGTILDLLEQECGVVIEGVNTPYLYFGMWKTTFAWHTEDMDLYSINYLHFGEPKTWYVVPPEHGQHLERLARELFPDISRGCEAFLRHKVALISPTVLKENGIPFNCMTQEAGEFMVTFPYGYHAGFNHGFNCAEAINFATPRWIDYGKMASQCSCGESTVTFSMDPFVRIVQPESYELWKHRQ
BLM inh: qHTS Assay for Inhibitors of Bloom's syndrome helicase (BLM). recombinant BLM DNA unwinding, fluorescence dequenching. Potency, µM (series often up to 56.1 µM), inactives show top-dose activity change, negative = inhibition, most hits filed as inhibitors. hit rate 0.2% among 350,000. AID 2528, 2010;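 also: plate controls were vehicle for no effect and no enzyme for full effect; nearly all actives have a fitted effect of over 35% in size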
APE1 inh: qHTS Assay for Inhibitors of the Human Apurinic/apyrimidinic Endonuclease 1 (APE1) | DNA repair nuclease/redox regulator APEX1 (Homo sapiens), P27695 | Potency, µM (series often up to 65.8 µM), without a hit: at the highest dose activity change, negative = inhibition, hits mostly inhibitors | hit rate 0.35% among 350,000 | recombinant APE1, TAMRA/BHQ-2 abasic DNA cleavage fluorescence | AID 2517, 2012;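 also: plate controls were vehicle for no effect and reference inhibitor for full effect; nearly all actives have a fitted effect of over 55% in size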
Target sequence (P27695 whole entry, looked up): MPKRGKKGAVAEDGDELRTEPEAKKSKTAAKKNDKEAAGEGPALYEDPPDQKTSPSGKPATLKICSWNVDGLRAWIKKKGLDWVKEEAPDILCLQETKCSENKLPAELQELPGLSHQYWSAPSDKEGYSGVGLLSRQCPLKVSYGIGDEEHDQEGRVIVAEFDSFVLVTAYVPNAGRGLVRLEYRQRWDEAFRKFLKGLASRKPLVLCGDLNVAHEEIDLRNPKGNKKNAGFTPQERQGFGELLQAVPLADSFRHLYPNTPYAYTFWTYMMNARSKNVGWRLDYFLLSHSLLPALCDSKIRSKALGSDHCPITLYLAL
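APE1 at 0.75 nM final was preincubated with compound 15 min at room temperature, then 50 nM double-stranded THF abasic-site substrate (5'-TAMRA/3'-BHQ-2) was added. Fluorescence (ex 525/em 598 nm) was read kinetically; third-minus-first read gave activity.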
PKM2 act: qHTS Assay for Activators of Human Muscle isoform 2 Pyruvate Kinase; purified PKM2, Kinase-Glo ATP luminescence, activation; response scale: 0% is enzyme alone, no compound; hit rate 0.34% among 260,000; Potency, µM (top dose mostly 57.5 µM), without a hit: top-dose activation, most hits filed as activators; also: nearly all actives have a fitted effect of over 55% in size
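ATP formation by purified human PK-M2, quantified via coupled luciferase luminescence after 1 h at room temperature with 0.1 mM ADP and 0.5 mM PEP final.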
RECQ1 inh-1: qHTS Assay for Inhibitors of RecQ-Like Dna Helicase 1 (RECQ1); RECQ1 DNA unwinding, red fluorescence kinetic read; Potency, µM (doses to about 57.3 µM), without a hit: top-dose activity, negative = inhibition, hits mostly inhibitors; hit rate 0.54% among 240,000;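 also: plate controls were vehicle for no effect and no enzyme for full effect; nearly all actives have a fitted effect of over 30% in size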
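50 nM RECQ1T1 preincubated 15 min with compound in Tris pH 8.0 buffer with MgCl2, DTT, Tween-20 and 2.5 ug/ml poly(dI-dC); started with 200 nM TAMRA/BHQ-2 forked duplex and 2 mM ATP. Unwinding read as fluorescence (525/598 nm), two reads 2 h apart.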
RECQ1 conf: Confirmation qHTS Assay for Inhibitors of RecQ-Like Dna Helicase 1 (RECQ1). RECQ1 helicase DNA unwinding, fluorescence. Potency, µM (highest dose often 229 µM), inactives show at the top dose activity change, negative = inhibition, most hits filed as inhibitors. hit rate 28% among 610. shares compounds with RECQ1 inh-1; also: nearly all actives have a fitted effect of over 45% in size
RECQ1 ADP FP: Counterscreen for RECQ1 Inhibitors: ADP Fluorescence Polarization Displacement Assay | AID 2711, 2010 | ADP fluorescence polarization displacement counterscreen | shares compounds with RECQ1 inh-1 | hit rate 27% among 530 | Potency, µM (titrated, usually from 228 µM), inactives show at the top dose activity change, negative = inhibition, usual class: inhibitors; also: nearly all actives have a fitted effect of over 45% in size
RECQ1 inh-2: Confirmation qHTS Assay for Inhibitors of RecQ-Like Dna Helicase 1 (RECQ1) - Round 2 Cherry Picks; shares compounds with RECQ1 inh-1; recombinant RECQ1 DNA unwinding, red fluorescence; Potency, µM (top dose mostly 119 µM), without a hit: at the highest dose activity, negative = inhibition, most hits filed as inhibitors; hit rate 15% among 1,100; also: nearly all actives have a fitted effect of over 50% in size
Starred values were filed as active, the others as inactive; i = inactive; ? = inconclusive; / = no result given; [ ] = dose if it differs, or a comment. Unless noted, calls follow the shape of the dose curve; as a rule, active = well fitted curve in the direction sought with a large enough effect; inconclusive = small, poorly fitted or top-dose-only effect, or another doubt; inactive = no such curve, though single readings can be large; an effect the other way counts as inactive or inconclusive. Unless noted, % is scaled to controls: 0 for no effect and ±100 for the full control effect; potency is read from the fitted curve at half-maximal effect.

SMILES	KDM4E inh	BLM inh	APE1 inh	PKM2 act	RECQ1 inh-1	RECQ1 inh-2	others
O=C(NCc1ccc2c(c1)OCO2)C1CCCN(S(=O)(=O)c2cccnc2)C1 (stereo not drawn)	7%	1%	13%	-6%	?	-3%
O=c1cc(-c2ccccc2F)oc2ccccc12	-15%	-15%	4%	-10%	-10%	/
N=C1SC(c2ccccc2)C(=O)N1c1ncc(Cc2ccccc2Cl)s1 (stereo not drawn)	?	-16%	-1%	5%	25µM*	?
CCc1ccc(S(=O)(=O)NCCc2csc3nc(-c4ccccc4)nn23)s1	/	-7%	/	/	/	/
COC(=O)C1=C(C)N(Cc2ccccc2)C2=C(C(=O)c3ccccc3)C(c3ccccc3)[C@@](O)(C(=O)OC)C(=O)N2C1c1ccccc1 (stereo partly drawn)	/	-8%[12.4 µM]	9%[12.4 µM]	/	-6%[11.5 µM]	/
CN1CCN(c2ccnc(-c3ccoc3)n2)CC1	/	-11%	0%	/	13%	/
Cc1ccc(/C=C/C(=O)c2nc3ccccc3[nH]2)cc1	5%	-21%	-6%	-21%	10µM*	-29%	RECQ1 conf=2%[114 µM];RECQ1 ADP FP=-14%[91.9 µM]
O=C1C=C(O)C(n2cncn2)C(c2ccc3c(c2)OCO3)C1 (stereo not drawn)	-7%	-6%	-8%	-3%	?	-20%
O=C(CSc1nnc(-c2ccncc2)n1Cc1ccco1)Nc1nc(-c2ccccc2)cs1	4%	-10%	-5%	-2%	i	/	RECQ1 conf=-16%;RECQ1 ADP FP=41%
COc1ccccc1C1=Nn2c(nnc2-c2ccccc2O)SC1	/	-1%	-1%	/	8%	/
Clc1ccccc1-c1nnc2sc(C3COc4ccccc4O3)nn12 (stereo not drawn)	7%	-8%	5%	8%	4.5µM*	-19%	RECQ1 conf=-13%[114 µM];RECQ1 ADP FP=?
CO/N=C(/C(=O)N[C@@H]1C(=O)N2C(C(=O)O)=CCS[C@H]12)c1csc(N)n1	/	-6%	/	/	/	/
COc1ccc(Cl)cc1NC(=O)N1CCC(CN2CCc3ccccc3C2)CC1	/	2%	/	/	/	/
O=C(c1cnn2c1NC(=C1CC1)C=C2C(F)F)N(C1CCCCC1)C1CCCCC1	/	/	-6%	/	/	/
CC/C(=C(\c1ccccc1)c1ccc(OCCN(C)C)cc1)c1ccc(O)cc1	/	/	-2%	/	-7%	/
O=C(/C=C/c1ccco1)Nc1ccc(C(=O)N2CCOCC2)cc1	-1%	-16%	-4%	5%	?	-28%
CC(c1ccccc1)N(CCC(c1ccccc1)C1CCOC(C)(C)C1)C(=O)c1ccco1 (stereo not drawn)	-6%	-9%	-2%	-16%	-8%	/
CC[C@H](C)[C@H](N)C(=O)N[C@@H](CC(N)=O)C(=O)N1CCC[C@H]1C(=O)N[C@H](C(=O)N[C@@H](Cc1ccc(O)cc1)C(=O)N[C@@H](CCCN=C(N)N)C(=O)N[C@@H](CC(C)C)C(=O)N[C@@H](CCCN=C(N)N)C(=O)N[C@@H](Cc1ccc(O)cc1)C(N)=O)[C@@H](C)CC	/	1%	-2%	/	-9%	/
S=C(NCc1ccco1)Nc1ccc(Oc2ccc(Cl)cc2)cc1	-25%	-14%	18%	-2%	?	-28%
CC1/C=C/C=C/C=C/C=C/C=C/C=C/C=C/C(OC2OC(C)C(O)C(N)C2O)CC2O[C@@](O)(CC(O)CC(O)C(O)CCC(O)CC(O)CC(=O)OC(C)[C@H](C)C1O)CC(O)C2C(=O)O (stereo partly drawn)	?	-5%	-27%	/	20µM*	/	RECQ1 conf=?;RECQ1 ADP FP=56%
Cc1cccc(N=C2NC(=O)/C(=C/C=C/c3ccco3)S2)c1C	3%	?	?	?	-6%	/
CC(=O)N1CCCc2cc(S(=O)(=O)Nc3ccccc3C)ccc21	/	-1%	3%	4%	/	/
O=C1c2ccccc2C(=O)c2c1ccc(C(=O)N1CCCCC1)c2NCCO	4%	-1%	-5%	-4%	-4%	/
O=C1c2cccc3cc([N+](=O)[O-])cc(c23)C(=O)N1CCN1CCCC1	?	108%	?	-3%	?	25µM*
Cc1ccc(N2C(=O)/C(=C/c3ccco3)SC2=S)cc1	-1%	-11%	?	2%	-12%	/
SMILES	KDM4E inh	BLM inh	APE1 inh	PKM2 act	RECQ1 inh-1	RECQ1 inh-2	others
CCNC(=O)COC(=O)c1cc(-c2ccco2)nc2ccccc12	?	?	25µM*	1%	28µM*	?
COc1ccc2c(C(=O)CN3CCN(c4ccccc4)CC3)c[nH]c2c1	-6%	-2%	3%	4%	?	-18%
Cc1ccc(-n2c(Cc3cccn3C)nnc2SCC(=O)NCc2ccco2)cc1	-20%	1%	-5%	15%	22µM*	-15%	RECQ1 conf=-9%[114 µM];RECQ1 ADP FP=14%[91.9 µM]
CCCn1c(CCC(=O)O)nc2cc(S(=O)(=O)N3CCCC3)ccc21	-2%	-6%	-3%	-5%	-5%	/	RECQ1 conf=112µM*;RECQ1 ADP FP=?
CCC(C)NC(=O)c1ccccc1NC(=O)c1ccc(CSc2ccc(C)cc2)cc1 (stereo not drawn)	?	-4%	8%	0%	5µM*	-16%	RECQ1 conf=-8%[114 µM];RECQ1 ADP FP=5%[91.9 µM]
CC(C)(C)n1ncc2c(=O)n(Cc3ccc(F)c(C(F)(F)F)c3)cnc21	/	/	-9%	/	/	/
COC(=O)C1=C(C)N(Cc2ccccc2)[C@]23O[C@](C(=O)OC)(C(=O)N2C1c1ccccc1)C(c1ccccc1)C3C(=O)c1ccccc1 (stereo partly drawn)	/	-3%[12.4 µM]	-9%[12.4 µM]	/	14%[11.5 µM]	/
COc1oc(=O)c2cc(N)ccc2c1Cl	/	-1%	-4%	/	-10%	/
CCCC[C@H](NC(=O)[C@H](CC(C)C)NC(=O)CNC(=O)[C@@H](NC(=O)[C@H](Cc1ccccc1)NC(=O)[C@H](CO)NC(=O)[C@@H](N)CC(=O)O)C(C)C)C(N)=O	/	-1%	-1%	/	-12%	/
COc1cccc(-c2nn(C)c3sc(C(=O)NCc4ccc(OC)cc4OC)cc23)c1	/	-7%	/	/	/	/

Screening results (PubChem)
